From PubChem BioAssay AID1845224 (National Center for Advancing Translational Sciences (NCATS), 2023)
Results filed as inconclusive are left out. The source made the active and inactive calls. The call rests on the fitted dose curve; in most records, active means well fitted curve in the direction sought with a large enough effect; inconclusive means small, poorly fitted or top-dose-only effect, or another doubt; inactive means no such curve, though single readings can be large or run the other way.

Test system: NanoLuc luciferase (engineered Oplophorus gracilirostris luciferase)
Test: Confirmatory Nanoluciferase (NLuc) qHTS assay for identification of artifact compounds.
Settings: secreted NLuc in S16 cell medium, luminescence, 5 min; series mostly up to 39 µM; activity change, negative = inhibition: at the top concentration
From the text: PI: Alexander Tropsha Ph.D. UNC Eshelman School of Pharmacy University of North Carolina, Chapel Hill, North Carolina Hits from high-throughput screening (HTS) of chemical libraries are often false positives due to their interference with the assay detection technology. In response to this problem, we generated the largest publicly available library of chemical liabilities and developed a free webtool to predict HTS artifacts, both of which are described herein. More specifically, we generated, curated, and integrated HTS datasets for thiol reactivity, redox activity, and luciferase (firefly and nano) activity. Using these curated datasets, we developed and validated several Quantitative Structure-Interference Relationship (QSIR) models to predict nuisance behavior. […] These models were employed for virtual profiling of the National Center for Advancing Translational Science's (NCATS) in-house library, and 256 compounds for each assay were selected for the experimental validation of nuisance behavior. The BA for these external predictions ranged from 58 to 78% for compounds within the applicability domains of the models. […] The models developed in this study, along with aggregation models previously developed by our group (SCAM Detective) were implemented in "Liability Predictor," an online tool which may be used as part of chemical library design or for triaging HTS hits. Both the models and the curated datasets are publicly available at https://liability.mml.unc.edu/.
PROTOCOL TABLE SEQUENCE No. (e.g., 1, 2, 3, etc.); PARAMETER (e.g., Cells, Incubation, Reagent, etc.); VALUE; DESCRIPTION. 1; Reagent; 2 uL; Nanoluciferase media. 2; Compounds and control; 16 nL; Kalypsis pin tool (Wako USA) equipped with a 1536-well pin head. 3; Incubation; 15 min. 4; Reagent; 2 uL; Luciferase enzyme. 5; Incubation; 5 min. 6; Detection; Luminescence, ViewLux microplate reader. NOTES (numbers refer to Sequence numbers above) 1. Medium was collected from the culture flasks of NLuc-expressing S16 cells (80% confluent) prior to cell plating, filtered through a 0.22um filter, and frozen at -20C prior to use. Media was diluted (1:55) and 2 uL was dispensed into all wells of a 1536-well assay plate (solid-bottom white plate; Greiner Bio One, Monroe, NC). 2. A Wako Pin-tool (Wako Automation, Richmond, VA) was used to transfer 16 nL of compounds (consisting of 7-plates in qHTS format, final concentration range 18.3 nM to 114 uM) or control Cilnidipine (final concentration range 623 nM to 80 uM). 3. 15 min. incubation at room temperature protected from light. 4. 2 uL of NLuc substrate (1:100 in Nano-Glo luciferase buffer; Nano-Glo luminescence assay, Promega, Madison, WI) was dispensed for a final assay volume of 4 uL. 5. Plates were centrifuged (121xg, 15 seconds) and incubated for 5 minutes. 6. Samples were read for luminescence on a ViewLux CCD imager (PerkinElmer). Data were normalized to no-enzyme (0% activity) and no-inhibitor (DMSO; 100%) controls and the resulting percent inhibition data were fitted to a 4-parameter Hill equation using NCATS in-house software.
Potency means the concentration at half of the fitted maximal effect.

Activity change, negative = inhibition, inactive:
O=C(OCc1ccccc1)c1ccccc1O 0.921%
CCCN(C(=O)Cc1c(C(=O)O)[nH]c2ccc(Cl)cc12)c1ccc(OCC)cc1 -2.15%
CC(C)CCC[C@@H](C)[C@H]1CC[C@H]2[C@@H]3CC[C@@H]4C[C@H](O)CC[C@]4(C)[C@H]3CC[C@]12C -5.09%
CCCC(=O)Nc1cc2nn(-c3ccccc3)nc2cc1C -5.59%
COc1cccc(C(=O)Nc2ccccc2-c2nnc(-c3ccc(C(C)(C)C)cc3)o2)c1 -10.1%
Cc1cc2oc(=O)cc(C)c2c2occ(-c3ccc(Cl)cc3)c12 -1.13%
COc1cccc(N2CCN(c3c4c(nc5nncn35)CCC4)CC2)c1 -13.7%
Cc1ccc(NC(=O)Cn2c(=O)n(CCC(=O)NCCc3ccccc3)c(=O)c3ccccc32)cc1 -10.7%
Cc1ccc(C(=O)Nc2nc(-c3ccccc3)ns2)cc1 -7.23%
CCOC(=O)c1ccc(N2C(=O)c3n[nH]c(-c4ccco4)c3C2c2ccc(F)cc2)cc1 (stereo not given) -17.7%
C=C(C)[C@]12C[C@@H](C)[C@@]34OC(Cc5ccccc5)(O[C@@H]1[C@@H]3C=C(COC(=O)Cc1cc(OC)c(O)cc1I)C[C@]1(O)C(=O)C(C)=C[C@@H]41)O2 -8.96%
CC(Sc1oc(-c2cccs2)nc1S(=O)(=O)c1ccccc1)c1ccccc1 (stereo not given) -16.5%
Fc1ccc(-c2cc(-c3nc(-c4ccc(Cl)cc4)no3)[nH]n2)cc1 -0.152%
COc1ccc(-c2noc(N3CCC(C(=O)N4CCN(c5cccc(C)c5C)CC4)CC3)n2)cc1 -5.97%
CC1(C)OC2CC(=O)OCC23C1CC(=O)C1(C)C3CC[C@@]2(C)[C@H](c3ccoc3)OC(=O)C3OC312 (stereo not given in full) 0.365%
O=C1NC(=O)/C(=C/c2cccn2-c2ccc(P(=O)(O)O)cc2)N1 -3.45%
COc1ccc(CC(N)C(=O)N[C@H]2[C@@H](O)[C@H](n3cnc4c(N(C)C)ncnc43)O[C@@H]2CO)cc1 (stereo not given in full) -0.358%
O=C(Nc1ccc(-c2nc3ccccc3[nH]2)cc1)c1ccc(Cl)c(Cl)c1 -3.73%
Cc1cc(C)cc(-n2c(SCC(=O)N3CCCCCC3)nc3c([nH]c4ccccc43)c2=O)c1 -4.09%
Cc1ccc(-c2nnc(Nc3cccc(Br)c3)c3ccccc23)cc1S(=O)(=O)N1CCCCC1 -0.839%
COc1ccc(C2Nc3ccccc3C(=O)N2Cc2ccccc2)cc1Oc1ccc(NC(C)=O)cc1 (stereo not given) -10.2%
COc1ccc(CNC(=O)C(=O)NCC(c2ccco2)S(=O)(=O)c2ccc(C)cc2)cc1 (stereo not given) -3.51%
CCC(C(=O)NCc1cc(OC)ccc1OC)n1nc(C)c2sc3ccccc3c2c1=O (stereo not given) -11.2%
C[C@H](CCC(=O)O)[C@H]1CCC2C3CC[C@@H]4C[C@H](O)CC[C@]4(C)C3CC[C@@]21C (stereo not given in full) -6.93%
COc1ccc(C2=Nn3c(nnc3-c3cccc(OC)c3)SC2)cc1 -1.18%
C[C@@H]1C[C@H]2[C@@H]3CCC4=CC(=O)C=C[C@]4(C)[C@@]3(F)[C@@H](O)C[C@]2(C)[C@@]1(O)C(=O)CO -0.23%
N#Cc1cccc(-c2ccc(NC(=O)c3cccs3)cn2)c1 -9.86%
O=C(CSc1nc(-c2ccccc2)cn1-c1ccccc1)Nc1ccccc1 -12.3%
COc1cccc2cc(C(=O)Nc3ccc(F)c(F)c3)c(=O)oc12 -6.18%
COC(=O)CCC(C)C1CCC2C3CC[C@H]4CC(O)CC[C@@]4(C)C3CC(O)[C@]12C (stereo not given in full) -8.16%
CCCCCCCCCCCCCC(=O)N[C@@H](C)[C@H](O)c1ccccc1 -1.06%
CCCN(CCC)CCNC(=O)CN1C(=O)COc2ccc(S(=O)(=O)N3CCC(C)CC3)cc21 -0.175%
CCN(CC)CCNC(=O)c1nn(C)c2c1CS(=O)(=O)c1ccccc1-2 8.41%
CCOC(=O)N1CCN(S(=O)(=O)N2CCCC(C(=O)NCc3cc(OC)ccc3OC)C2)CC1 (stereo not given) -22.6%
COc1ccc(-c2nc3cccc(C)n3c2Nc2ccc(C)cc2)cc1 -4.83%
O=C1c2ccccc2C(=O)N1Cc1ccccn1 -0.535%
O=C(Nc1noc2ccccc12)c1c(F)cccc1F -3.71%

Potency, active:
O=C(Oc1ccccc1Cl)c1cc(-c2ccc3c(c2)OCCO3)on1 1.54 µM
O=C(CCS(=O)(=O)c1nc(-c2ccc3c(c2)OCO3)cc(C(F)(F)F)n1)Nc1ccccc1C(F)(F)F 12.2 µM
Cc1oc(-c2cccc(Br)c2)nc1CSc1nc2ncccc2[nH]1 8.64 µM
